Only some compounds are listed: those with a hit (about 4.4% of all), similar ones and a draw of the others.
p53ts 32C kill – p53ts cell cytotoxicity, permissive temperature; H1299-p53A138V at 32C, ATP luminescence viability, 24 h; Potency, µM (doses to about 46.1 µM), for inactives: top-dose activity change, negative = cytotoxicity, usual class: cytotoxic; 0.93% of 130,000 active; AID 924;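 note: 0% = DMSO and -100% = full killing by reference compound; nearly all actives have a fitted effect of over 55% in size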
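H1299-p53 A138V cells (temperature-sensitive p53) exposed 24 h to up to 46 uM compound at 32C, where p53 is wild-type in conformation. Viability read as ATP luminescence and normalised to DMSO and 100 uM tamoxifen. AC50 fitted with the Hill equation.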
HPGD block – blocks human HPGD enzyme activity; 4.3% of 150,000 active; P15428; purified HPGD, NADH fluorescence kinetic, PGE2 substrate; Potency, µM, inactives show at the top dose activity change, negative = inhibition, usual class: inhibitors; active = well fitted inhibition curve with a large enough effect, not every such curve was filed as active; inconclusive = small, poorly fitted or top-dose-only effect, or another doubt; inactive = no such curve, though single readings can be large or run the other way
Target sequence (P15428 whole entry, looked up): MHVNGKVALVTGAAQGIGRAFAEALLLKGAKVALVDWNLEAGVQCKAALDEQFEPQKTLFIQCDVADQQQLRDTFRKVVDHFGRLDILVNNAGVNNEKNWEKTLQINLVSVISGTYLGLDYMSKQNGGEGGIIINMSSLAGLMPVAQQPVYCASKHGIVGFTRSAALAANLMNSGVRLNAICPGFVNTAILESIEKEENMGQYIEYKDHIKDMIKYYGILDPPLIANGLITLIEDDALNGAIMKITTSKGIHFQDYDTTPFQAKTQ
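NADH formation kinetics: reaction with 30 uM PGE2 and 1 mM NAD+ (final), 20 nM enzyme, Tris-HCl pH 8 with Tween 20, after 15 min compound preincubation at room temperature. Fluorescence change, last versus first of five reads.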
p53ts 39C kill – p53ts cell cytotoxicity, nonpermissive temperature. AID 902. Potency, µM (doses to about 46.1 µM), for the others: at the top dose activity change, negative = cell killing, usual class: cytotoxic. H1299-p53A138V viability at 39C, ATP luminescence, 24 h. 1.5% of 130,000 active; note: nearly all actives have a fitted effect of over 55% in size
ALOX12 inhib – blocks human 12-lipoxygenase activity; P18054; purified 12-hLO, xylenol orange hydroperoxide absorbance; Potency, µM (series often up to 57.1 µM), inactives show top-dose activity change, negative = inhibition, actives largely listed as inhibitors; 0.12% of 150,000 active; AID 1452; note: nearly all actives have a fitted effect of over 55% in size
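Xylenol orange chromogenic assay: hydroperoxide from 12hLO oxidises Fe(II), giving red-shifted Fe(III)-XO absorbance. Conditions: 150 nM enzyme, 40 uM arachidonic acid, 25 mM Hepes pH 7.0, 0.01% Triton X-100, 30 min, room temperature.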
* marks the source's active call; other numbers are inactive results; ? = inconclusive; nt = not tested or not shown; [ ] = another dose, or the depositor's remark. Unless noted, calls come from the whole dose curve; as a rule, active = well fitted curve in the direction sought with a large enough effect; inconclusive = small, poorly fitted or top-dose-only effect, or another doubt; inactive = no such curve, though single readings can be large; an effect the other way counts as inactive or inconclusive. Unless noted, % is set by controls: 0 for no effect and ±100 for the full control effect; potency is the fitted concentration of half-maximal effect.

SMILES	p53ts 32C kill	HPGD block	p53ts 39C kill	ALOX12 inhib
O=C(Cc1ccccc1)NC(Oc1ccccc1Cl)C(Cl)(Cl)Cl (stereo unspecified)	nt	?	nt	-3%
COc1ccc(-c2noc(CN3C(=O)c4ccccc4C3=O)n2)cc1	3%	20µM*	7%	1%
O=C(C[C@H](c1ccccc1)c1c(O)c2ccccc2oc1=O)c1ccccc1	1%[9.22 µM]	-5%	13%[9.22 µM]	-4%[11.4 µM]
Cc1cccc(N2C(=O)NC(=O)/C(=C\c3cccn3-c3ccc(Cl)cc3)C2=O)c1	nt	?	nt	-3%
O=c1[nH]c(=O)n(Cc2ccccc2)c(O)c1C=NCCN1CCOCC1	nt	32µM*	nt	6%
C[C@H]1CCC[C@H](O)CCCCCc2cc(O)cc(O)c2C(=O)O1	23%	-3%	7%	0%
Cc1cc(/C=C2\C(=O)NC(=O)N(c3ccc(Cl)cc3)C2=O)c(C)n1-c1sc2c(c1C#N)CCCC2	nt	10µM*	10%	-9%
CCC(C)N1C(=O)/C(=C\c2cc3c4c(c2)CCCN4CCC3)C(=O)NC1=S (stereo unspecified)	nt	22µM*	nt	-14%
CCCOC(=O)[C@@H]1[C@@H](C(=O)O)[C@H]2CC[C@@H]1O2	-3%[9.22 µM]	-1%	1%[9.22 µM]	0%[11.4 µM]
O=C1OC(=O)[C@@H]2[C@@H]1[C@@H]1CC[C@H]2O1	35%	nt	12%	-3%
[CH3][Hg][Cl]	9%[1.84 µM]	?	16µM*	-1%
COc1cc2c(cc1OC)[C@]13CC[N@+]4(C)CC5=CCO[C@H]6CC(=O)N2[C@@H]1[C@@H]6[C@@H]5C[C@]34O	2%[9.22 µM]	nt	13%[9.22 µM]	1%[11.4 µM]
CCCOc1ccc(C(=O)Nc2ccc(-c3cc4ccccc4oc3=O)c(C)c2)cc1	?	nt	6.3µM*	nt
Cc1ccc(NC(=O)Nc2ccc3nc(N4CCN(C)CC4)cc(C)c3c2)cc1F	25µM*	nt	?	nt
CN1C(=O)C(=Cc2ccccc2Oc2ccc(Cl)cc2)C(=O)N(C)C1=O	nt	25µM*	nt	1%
O=C(O)/C=C\c1ccc[c]([Sb](=[O])([OH])[OH])c1	9%[9.22 µM]	nt	11%[9.22 µM]	-4%[11.4 µM]
Cc1c([C@@H](C)C2NC[C@H](C)C[C@@H]2O)ccc2c1C[C@@H]1[C@H]2CC=C2C[C@@H](O)CC[C@@]21C (stereo partly specified)	nt	-11%	nt	nt
COc1ccc(C=O)cc1OC	10%[1.84 µM]	-14%	0%	-6%
CCOC(=O)c1c(/N=C/c2c(O)n(-c3ccccc3F)c(=S)[nH]c2=O)sc2c1CCCC2	nt	22µM*	nt	-12%
O=C(N1CCOCC1)C1(c2ccccc2)CCNCC1	-6%[9.22 µM]	1%	9%[9.22 µM]	2%[11.4 µM]
COC(=O)[C@@H]1c2cc3c(c(O)c2[C@@H](O)C[C@]1(C)O)C(=O)c1c(O)cc2c(c1C3=O)O[C@H]1O[C@@]2(C)[C@@H](O)[C@H](N(C)C)[C@H]1O	8%[9.22 µM]	?	-3%[9.22 µM]	-1%[11.4 µM]
O[N+]1=CC=CCC1=S.On1ccccc1=S.[Zn]	0.79µM*	?	4µM*	-25%
c1ccc(-c2nc(N3CCOCC3)s[n+]2-c2ccccc2)cc1	nt	10µM*	nt	1%
O=C(O)C(C(=O)O)P(=S)(S)c1ccccc1 (stereo unspecified)	7%[9.22 µM]	-1%	6%[9.22 µM]	-2%[11.4 µM]
CC(=O)O[C@H]1CC[C@H]2[C@@H]3CCC4=C[C@@H](C5SCCS5)[C@H](OC(C)=O)C[C@]4(C)[C@H]3CC[C@@]12C	11%[9.22 µM]	-17%	-1%[9.22 µM]	-2%[11.4 µM]
Cc1cccc(N2C(=O)NC(=O)/C(=C/c3ccc([N+](=O)[O-])o3)C2=O)c1	nt	13µM*	nt	13%
COC(=O)CC1(CC(=O)OC)C(=O)NC(=O)NC1=O	-4%	-22%	33%	-4%
O=C1/C(=C/c2cc3c(cc2Cl)OCO3)N2CCC1CC2	nt	22µM*	nt	-4%
Cc1cc(N2CCCCC2)ccc1C=C1C(=O)N(C)C(=S)N(C)C1=O	nt	14µM*	nt	-4%
O=C1NC(=S)N(C2CC2)C(=O)/C1=C/c1ccc2c(c1)CCN2CCCCl	nt	11µM*	nt	-19%
